Source: PubChem BioAssay (several laboratories)
In the library only some 4.7% were active in any assay of this set; here they are far more common.
CCHF vOTU inh-1: CCHFV vOTU protease inhibitors, primary screen, biochemical, Pep-AMC substrate, fluorescence. Crimean-Congo hemorrhagic fever virus L polyprotein viral ovarian tumor (vOTU) protease …. inhibition, % at 11.5 µM. 370,000 tested, 0.55% active; also: 0% = vehicle wells with enzyme and 100% = no enzyme wells
GDH-TPI inh: GDH-TPI coupling enzyme inhibitors, primary screen, artefact control for M. tuberculosis FBA inhibitor project, biochemical, absorbance, full deck; inhibition, % at 4.8 µM; 360,000 tested, 1.2% active; GDH-TPI coupled enzyme counterscreen, NADH absorbance;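 also: 0% = DMSO wells and 100% = wells lacking the enzyme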
FBA Mtb inh: Mtb FBA enzyme inhibitors, primary screen, biochemical, fluorescence, strain H37Rv; Fructose-bisphosphate aldolase (Mycobacterium tuberculosis (strain ATCC 25618 / H37Rv)), …; purified M. tuberculosis FBA, fluorescence read-out; inhibition, % at 1 µM; 360,000 tested, 2.3% active; AID 588726, 2011; in the data active = inhibition above about 27%;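 also: 0% = vehicle and 100% = reference inhibitor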
DUSP3 inh: VHR1 phosphatase inhibitors, primary screen, biochemical, absorbance, uHTS; inhibition, % at 13.3 µM; recombinant VHR phosphatase, pNPP absorbance; Dual specificity protein phosphatase 3 (Homo sapiens), P51452; 290,000 tested, 0.52% active; in the data active = inhibition above about 50%
RecA intein inh: Mtb RecA intein splicing inhibitors, primary screen, biochemical, fluorescence, HTS; Protein RecA (Mycobacterium tuberculosis (strain ATCC 25618 / H37Rv)), P9WHJ3; cell-free RecA intein splicing; inhibition, % (test concentration not listed); 290,000 tested, 0.75% active; AID 2221, 2009; in the data active = inhibition above about 30%;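 also: 0% = vehicle wells and 100% = reference inhibitor control wells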
Target sequence (P9WHJ3 whole entry, looked up): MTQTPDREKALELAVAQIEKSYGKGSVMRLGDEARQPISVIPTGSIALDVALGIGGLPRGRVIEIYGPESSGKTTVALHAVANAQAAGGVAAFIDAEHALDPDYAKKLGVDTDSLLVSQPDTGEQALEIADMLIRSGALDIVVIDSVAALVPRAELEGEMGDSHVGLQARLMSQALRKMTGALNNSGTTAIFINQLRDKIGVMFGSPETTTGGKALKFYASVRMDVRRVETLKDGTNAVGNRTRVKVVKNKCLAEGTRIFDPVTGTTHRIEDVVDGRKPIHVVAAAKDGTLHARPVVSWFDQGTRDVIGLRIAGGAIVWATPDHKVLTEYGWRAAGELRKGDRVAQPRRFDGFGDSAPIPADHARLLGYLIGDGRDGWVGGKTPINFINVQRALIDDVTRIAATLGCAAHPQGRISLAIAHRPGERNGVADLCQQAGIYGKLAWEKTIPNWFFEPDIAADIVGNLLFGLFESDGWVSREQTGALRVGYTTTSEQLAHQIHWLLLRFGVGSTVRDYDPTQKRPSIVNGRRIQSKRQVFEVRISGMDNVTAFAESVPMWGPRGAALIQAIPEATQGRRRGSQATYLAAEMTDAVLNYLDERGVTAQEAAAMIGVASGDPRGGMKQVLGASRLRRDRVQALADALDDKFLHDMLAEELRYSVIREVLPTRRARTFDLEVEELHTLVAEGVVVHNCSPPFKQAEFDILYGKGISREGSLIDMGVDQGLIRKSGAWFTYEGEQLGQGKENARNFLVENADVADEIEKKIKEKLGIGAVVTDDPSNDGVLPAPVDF
SARS 3CLpro inh: SARS-CoV 3CLpro protease inhibitors, primary screen, biochemical, quenched FRET; recombinant SARS-CoV 3CLpro, quenched FRET peptide cleavage; inhibition, % at 6 µM; 290,000 tested, 0.14% active; in the data active = inhibition above about 12%
GFP chromo cs: counter-screen: blocks GFP chromophore formation, dose response, counter-screen, biochemical, fluorescence, homogeneous; AID 434968, 2010; shares compounds with RecA intein inh; EC50, µM; cell-free GFP chromophore formation; 2,100 tested, 83% active; call rule not given here
CCHF vOTU inh-2: CCHFV vOTU protease inhibitors, confirmation, biochemical, Pep-AMC substrate, fluorescence | shares compounds with CCHF vOTU inh-1 | Recombinant CCHFV vOTU | 1,900 tested, 17% active | inhibition, % at 11.5 µM
The depositor's hits bear a star; . = no result shown. Rule as the data show it, unless noted: active = inhibition above about 30%; inactive = the rest.

SMILES	CCHF vOTU inh-1	GDH-TPI inh	FBA Mtb inh	DUSP3 inh	RecA intein inh	SARS 3CLpro inh	GFP chromo cs	CCHF vOTU inh-2
CCN(CC)CCNC(=O)c1cn(CCOC)c(=O)c2c1c1ccccc1n2C	-33	17	25	33	-8	-4	.	.
Cc1nc(N)c(CC(Br)CBr)c(Cl)n1 (stereo unspecified)	-2	6	0	17	-2	1	.	.
CCCCOc1ccc(C(=O)NC2CCCCN(C(C)C)C2=O)cc1 (stereo unspecified)	-1	.	.	.	.	.	.	.
Cc1ccc(Nc2ccc(C(=O)O)cc2N)cc1	-173	.	.	34	4	-3	.	.
Cc1ccc(C(=O)NC2(O)C(=O)c3ccccc3C2=O)cc1C	49*	-2	0	5	68*	-3	12*	27
COc1ccc(-c2cc(=O)[nH][nH]2)cc1OC	60*	3	3	9	99*	3	0.97*	-19
Cc1cccn2c(CNCC3(c4ccccc4)CCCC3)c(C(=O)N3CCOCC3)nc12	9	-1	9	3	2	3	>38	.
Cc1ccc(O)c(N=CC2=C(O)c3ccccc3C2=O)c1	31*	20	-3	36	87*	1	3.4*	10
CCOc1ncccc1C(=O)OC(C)C(=O)Nc1ccc(Cl)cn1 (stereo unspecified)	0	8	3	.	.	.	.	.
CC/C=C\[C@H](O)[C@H](O)C1=C(C)C(=O)[C@]2(O1)C(=O)N[C@@](OC)(C(=O)c1ccccc1)[C@@H]2O	2	.	.	.	.	.	.	.
COc1cc(/C=C(\C#N)c2nc3ccccc3o2)ccc1O	33*	6	-40	33	34*	3	17*	7
Cc1ccc(CNC(=O)c2ccc(C)s2)cc1	-2	-1	0	.	-1	.	.	.
COc1ccc2c(CN(Cc3ccccc3)Cc3ccccc3)cc(=O)oc2c1	2	.	7	.	.	.	.	.
S=C(NC1CC1)NC1CCCc2ccccc21 (stereo unspecified)	-2	4	5	-8	-1	-4	.	.
O=C(NCc1ccco1)/C(=C/c1cccc(C(F)(F)F)c1)c1nc2ccccc2[nH]1	15	18	4	8	38*	-5	>38	.
COc1ccc(C)cc1N(C(=O)c1ccco1)C(C(=O)NC1CCCC1)c1cc(OC)c(OC)c(OC)c1 (stereo unspecified)	2	-11	0	46	12	-2	.	.
O=C1C=C(Nc2ccccc2O)c2ccccc2C1=O	97*	10	-4	25	95*	0	>38	74*
O=C(COC(=O)C1CCN(S(=O)(=O)c2ccccc2C(F)(F)F)CC1)NCc1ccc(F)cc1	8	12	0	-10	-1	2	.	.
CC(C)[n+]1ccn(C2=C([O-])c3ccccc3C(=O)/C2=N\S(=O)(=O)c2ccccc2)c1	33*	8	-9	13	31*	3	21*	31*
O=C(CCN1C(=O)/C(=C/c2cccs2)SC1=S)Nc1ccc(C(=O)O)c(O)c1	32*	6	-10	-9	44*	8	31*	2
O=C(CSc1nnc(-c2ccccc2)n1-c1ccc(Cl)cc1)Nc1cccc2ccccc12	5	.	.	.	.	.	.	.
Cc1cc(=O)c2ccccc2[nH]1	-5	4	0	33	-5	3	.	.
Oc1ccc(N=Cc2ccc(OCc3ccccc3)cc2)cc1	94*	1	0	25	46*	-3	>38	67*
CCCC[C@H]1C2CC(OC(=O)Nc3ccc(Cl)cc3)C(C2)[C@H]2CCCCN21 (stereo partly specified)	-2	.	.	.	.	.	.	.
COc1ccc(S(=O)(=O)/N=C2\C=C(Nc3ccc(O)cc3)C(=O)c3ccccc32)cc1	110*	8	-7	15	93*	6	0.34*	105*
SMILES	CCHF vOTU inh-1	GDH-TPI inh	FBA Mtb inh	DUSP3 inh	RecA intein inh	SARS 3CLpro inh	GFP chromo cs	CCHF vOTU inh-2
CCOC(=O)c1cnn(-c2cc(C)nc3c(-c4ccccc4)c(C)nn23)c1N	3	-2	11	-8	19	-3	.	.
Cc1[nH]n(-c2ccccc2)c(=O)c1C(c1ccccc1C(=O)O)c1c(C)[nH]n(-c2ccccc2)c1=O	4	2	3	11	-1	-3	.	.
CCC[C@H](/C=C/C(=O)OC(C)(C)C)Sc1ccc(N)cc1	18	.	.	.	.	.	.	.
CC1CN(N=Cc2ccc([N+](=O)[O-])o2)C(=N)O1 (stereo unspecified)	18	26	0	.	.	.	.	.
CNc1ccc2nc3ccccc3[n+](C)c2c1	102*	-9	-1	.	45*	1	17*	79*
Cn1c(O)c(C=NCCN2CCOCC2)c(=O)[nH]c1=S	12	18	2	0	2	-3	.	.
C[n+]1c2ccccc2nc2ccc(NCCO)cc21	91*	11	3	.	64*	6	12*	81*
CCCCCCCCCCCCCCCCn1cc[n+](C)c1	39*	3	-4	0	48*	0	12*	50*
CCc1ccc(S(=O)(=O)/N=C2\C=C(NS(=O)(=O)c3ccccc3)C(=O)c3ccccc32)cc1	54*	13	-9	-10	34*	1	4*	11
O=C(Nc1cccc(Cl)c1)Nc1cnccn1	-12	-2	0	2	0	-2	.	.
Cc1nnc(Sc2cc(NCCCO)c([N+](=O)[O-])c3nonc23)s1	31*	1	-9	26	91*	7	5.1*	9
O=C(COC(=O)c1cccs1)NCCN1C(=O)CSC1=O	1	7	1	40	0	3	.	.
Cc1ccc(NC2=C(NC(=O)c3ccccc3)C(=O)c3ccccc3C2=O)cc1Cl	51*	12	-6	-25	70*	-4	6.4*	42*
COc1ccc2noc3c2c1C(=O)c1ccccc1-3	64*	3	-11	.	60*	.	10*	104*
CCOc1cc(NC2CS(=O)(=O)CC2O)c(OCC)cc1NC(=O)c1ccccc1 (stereo unspecified)	8	8	5	37	59*	6	>38	.
